From PubChem BioAssay AID1159580 (chemical genetic matrix, 2015)
About 2,000 (36%) of roughly 5,500 compounds were called active. Not shown: some 18% with an inconclusive outcome. No stated cut-off is given here; in the data, active means normalized growth mostly below about 0.91 (no sharp cut-off); inconclusive means no clear call, values can overlap the other calls; inactive means mostly above about 0.92. The list shows a part of the results.

Assay: chemical genetic growth profiling, strain panel (AID 1159580);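 further: tested at 20 µM; growth read once vehicle control cultures reached saturation at 30 °C; 1 = growth at the plate median or of vehicle wells; lower values mean less growth of the strain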
Conditions: growth OD

Measured: normalized growth

COc1cc(/C=C2\NC(=O)NC2=O)ccc1O
inactive: S. cerevisiae deletion strains, locus YAL013W, strain DEP1, hits give low values 1 | S. cerevisiae deletion strains, locus YBR229C, strain ROT2, hits give low values 0.965 | S. cerevisiae deletion strains, locus YCL061C, strain MRC1, hits give low values 1 | S. cerevisiae deletion strains, locus YDL101C, strain DUN1, hits give low values 0.982 | S. cerevisiae deletion strains, locus YDR150W, strain NUM1, hits give low values 0.963 | S. cerevisiae deletion strains, locus YEL061C, strain CIN8, hits give low values 0.956 | S. cerevisiae deletion strains, locus YGR078C, strain PAC10, hits give low values 0.977 | S. cerevisiae deletion strains, locus YHR030C, strain SLT2, hits give low values 0.873 | S. cerevisiae deletion strains, locus YHR087W, strain rtc3, hits give low values 1.04 | S. cerevisiae deletion strains, locus YJL187C, strain SWE1, hits give low values 0.982 | S. cerevisiae deletion strains, locus YJR043C, strain POL32, hits give low values 0.997 | S. cerevisiae deletion strains, locus YJR075W, strain HOC1, hits give low values 0.976 | S. cerevisiae deletion strains, locus YKL190W, strain CNB1, hits give low values 0.986 | S. cerevisiae deletion strains, locus YLR039C, strain RIC1, hits give low values 0.918 | S. cerevisiae deletion strains, locus YLR058C, strain SHM2 (second series), hits give low values 0.98 | S. cerevisiae deletion strains, locus YLR085C, strain ARP6, hits give low values 0.941 | S. cerevisiae deletion strains, locus YLR262C, strain YPT6, hits give low values 0.945 | S. cerevisiae deletion strains, locus YML094W, strain GIM5, hits give low values 0.989 | S. cerevisiae deletion strains, locus YMR219W, strain ESC1, hits give low values 0.974 | S. cerevisiae deletion strains, locus YMR263W, strain SAP30, hits give low values 0.998 | S. cerevisiae deletion strains, locus YMR307W, strain GAS1, hits give low values 1.07 | S. cerevisiae deletion strains, locus YNL128W, strain TEP1, hits give low values 0.993 | S. cerevisiae deletion strains, locus YNL153C, strain GIM3, hits give low values 0.98 | S. cerevisiae deletion strains, locus YNL298W, strain CLA4 (second series), hits give low values 0.968 | S. cerevisiae deletion strains, locus YNL322C, strain KRE1, hits give low values 0.996 | S. cerevisiae deletion strains, locus YNR030W, strain Alg12, hits give low values 1.01 | S. cerevisiae deletion strains, locus YPL055C, strain LGE1, hits give low values 0.999 | S. cerevisiae deletion strains, locus YPL241C, strain CIN2, hits give low values 0.975 | S. cerevisiae deletion strains, locus YPR135W, strain CTF4, hits give low values 0.945 | S. cerevisiae strains, strain wild type, hits give low values 0.948
